A selection: hits, their analogues and other compounds. The true share with any hit is near 13%.
USP17 block: inhibitors of human USP17 deubiquitinase; A8MUK1; purified USP17, Ub-rhodamine cleavage fluorescence, 3 h; inhibition, % at 50 µM; hit rate 6.5% among 47,000; AID 1645855
Target sequence (A8MUK1 whole entry, looked up): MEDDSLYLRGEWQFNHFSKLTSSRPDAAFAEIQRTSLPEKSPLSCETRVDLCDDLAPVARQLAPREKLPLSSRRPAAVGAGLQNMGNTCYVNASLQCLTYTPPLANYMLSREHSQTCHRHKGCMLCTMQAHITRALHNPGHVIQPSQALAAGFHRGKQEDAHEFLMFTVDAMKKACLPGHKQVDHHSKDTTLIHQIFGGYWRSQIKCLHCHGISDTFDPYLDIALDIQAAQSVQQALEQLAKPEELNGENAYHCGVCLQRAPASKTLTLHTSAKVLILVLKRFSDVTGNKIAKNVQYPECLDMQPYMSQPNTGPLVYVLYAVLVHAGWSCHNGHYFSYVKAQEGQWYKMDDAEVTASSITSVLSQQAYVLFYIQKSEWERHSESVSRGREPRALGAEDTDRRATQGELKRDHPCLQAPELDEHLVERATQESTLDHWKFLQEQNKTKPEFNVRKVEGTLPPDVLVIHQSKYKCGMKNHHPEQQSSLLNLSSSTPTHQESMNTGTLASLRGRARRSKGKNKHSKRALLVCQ
USP8 block: human USP8 deubiquitinase inhibition | P40818 | purified USP8, Ub-rhodamine cleavage fluorescence, 30 min | inhibition, % at 20 µM | hit rate 4.2% among 47,000 | AID 1645853
USP30 inh: blocks human USP30 ubiquitin-rhodamine cleavage. purified USP30, Ub-rhodamine cleavage fluorescence. inhibition, % at 25 µM. hit rate 5.3% among 47,000. AID 1645860
USP10 inh: human USP10 deubiquitinase inhibition; Q14694; purified USP10, Ub-rhodamine fluorescence, 60 min; inhibition, % at 20 µM; hit rate 1.1% among 47,000; AID 1645856
USP7 inh: blocks human USP7 ubiquitin-rhodamine cleavage. Q93009. purified USP7, Ub-rhodamine cleavage fluorescence. inhibition, % at 20 µM. hit rate 0.3% among 47,000
USP28 block: human USP28 deubiquitinase inhibition. purified USP28, Ub-rhodamine cleavage fluorescence, 30 min. hit rate 3% among 47,000. Q96RU2. inhibition, % at 25 µM
An asterisk follows results filed as active; i = inactive; / = not tested or not shown. Cut-off read from the data, not from the text of the source: active = inhibition above about 30%; inactive = the rest.

SMILES	USP17 block	USP8 block	USP30 inh	USP10 inh	USP7 inh	USP28 block
COc1ccc(NC(=O)Nc2ccc(CCc3nc4ccccc4[nH]3)cc2)cc1OC	/	-54.9	-8.5	1.9	-2.1	-11.9
Cc1ccc(Cl)cc1NC(=O)c1cc(-c2ccccn2)n[nH]1	73.1*	19.3	-2.1	22.8	17.4	-8.2
O=C(Nc1cc(F)ccc1F)c1ccc2c(c1)nnn2CCN1CCOCC1	-0.7	-0.9	-6.5	0.2	-5.8	3.8
COc1cccc(C(=O)NCC(c2ccc(C)o2)N2CCCC2)c1 (centres undefined)	-9.2	-2.6	-46.4	-1.2	-5.5	-15.6
COc1ccc(CNC(=O)Cc2cccc3ccccc23)cc1OC	23.7	0.0	30.0*	-0.8	4.2	8.3
Cc1ccccc1-c1nnc(-c2ccc(C(=O)N(C)C(C)c3ccccc3)cc2)o1 (centres undefined)	4.5	2.8	-6.6	5.8	0.7	-6.5
Cc1ccc(CN2C(=O)c3cc4ccccc4n3CC2(C)C(=O)NCc2ccccc2)o1 (centres undefined)	64.4*	5.0	29.8	7.1	/	8.1
Cc1cccn2c(=O)c3cc(C#N)c(=O)n(-c4ccccc4[N+](=O)[O-])c3nc12	38.9*	11.8	-70.7	-9.5	0.1	-21.5
CCOc1ccccc1-n1cc(C(=O)c2cc(F)ccc2O)cc(C#N)c1=O	-7.9	-48.8	-7.6	-4.3	-41.7	3.7
COc1ccc(CCNc2nc3c(-c4ccccc4)nnn3c3ccccc23)cc1OC	7.1	43.8*	14.3	22.1	9.2	5.9
CCc1noc(-c2c(C)cc(C)n2CC(=O)NCc2ccc(Cl)cc2)n1	11.8	14.9	39.4*	-2.1	-8.8	10.4
CN(C(=O)c1cccc2cccnc12)c1nc2c(s1)CCc1occc1-2	69.2*	63.8*	25.4	-1.3	3.4	24.7
CC(/C=C/C(O)=C1/C(=O)CNC1=O)=C\[C@@H](C)[C@H]1O[C@@]2(C)O[C@H](C=C[C@@]23CO3)[C@@H]1C	-24.6	-24.6	-19.2	-0.8	0.3	-7.0
Cc1cc(C)n2cc(-c3sccc3Cl)c(C#N)c2n1	32.9*	-169.6	-75.3	-0.8	-0.4	1.7
c1cc(Oc2cccc3ccccc23)cc(Oc2cccc3ccccc23)c1	-18.4	-29.3	-17.6	1.2	-2.1	-9.4
Fc1cccc(Cc2nnc(-c3cccnc3)o2)c1	-3.8	2.2	-20.4	-3.4	-2.4	0.1
CCN1C[C@@]23CN(C(=O)c4ccncc4)C[C@@H](C[C@@H]2S1(=O)=O)O3	-6.7	-26.4	-14.2	1.2	-0.4	-4.2
COc1ccc(CNC(=O)c2ccc(-c3nnc(-c4ccccc4)o3)cc2)cc1OC	25.3	13.8	41.9*	-1.8	3.6	9.9
COC(=O)C1=CC(=O)C=C(OC)C12Oc1cc(C)cc(O)c1C2=O (centres undefined)	20.5	-9.9	5.0	-3.6	0.3	8.8
CCOC(=O)CCn1c(=O)c2c(nc3oc(C(C)(C)C)cn32)n(C)c1=O	14.8	11.2	32.0*	1.6	-0.7	11.6
CCOc1ccc(NC(=O)c2nc3c(=O)[nH]c4cc(C)ccc4n3n2)cc1	53.5*	9.8	-133.8	8.2	-4.7	-40.8
CC1OC(CC(=O)O)CC23OC12C(=O)c1c(O)cccc1C3=O (centres undefined)	63.4*	-10.6	-93.4	-14.0	-48.4	13.8
CCc1nc2ccc(C(=O)Nc3nc(-c4ccc5c(c4)CCN5C(=O)C4CC4)cs3)cc2nc1CC	-3.7	20.7	-19.1	-4.3	-12.2	7.3
O=C(CCCn1c(=O)[nH]c2ccc(Br)cc2c1=O)N1CCc2ccccc2C1	8.7	9.2	30.5*	6.2	-13.1	22.6
CC(=O)N1CCCCC[C@@H]2[C@@H]1[C@H](c1cccc(F)c1)CN2C(=O)c1ncc[nH]1	12.0	20.2	23.7	-0.7	4.9	11.4
SMILES	USP17 block	USP8 block	USP30 inh	USP10 inh	USP7 inh	USP28 block
COc1ccc2cc(C(C)C(=O)NCc3ccccc3)ccc2c1 (centres undefined)	12.4	-12.0	41.7*	8.5	7.1	28.3
COc1ccc(CCNC(=O)c2ccc(CSc3nc4ccncc4[nH]3)cc2)cc1OC	-17.3	0.7	-8.5	1.0	1.3	33.5*
Cn1c(=O)c2cc(C(=O)Nc3ccc(F)cc3)cnc2n(C)c1=O	52.6*	5.4	4.8	4.9	2.1	1.3
O=C(O)c1ccc2c(c1)C1(CCCCC1)CN2C(=O)CNC(=O)c1cccnc1	-158.2	-369.2	i	-1.2	-23.0	-146.8
COc1cccc(Nc2nc(-c3cccc(Cl)c3)c3c(n2)-c2ccccc2OC3)c1	-2.5	4.1	-7.0	6.5	5.5	-10.8
O=C(c1cccs1)[C@@H]1[C@@H](C(=O)c2ccc3c(c2)OCO3)[C@]2(C(=O)Nc3ccccc32)[C@H]2C=Cc3ccccc3N12	-2.7	37.6*	-225.4	-0.6	-0.9	-62.9
CC1(C(=O)NC2CCCC2)Cn2c(ccc2-c2ccco2)C(=O)N1Cc1cccnc1 (centres undefined)	-19.5	3.2	/	-3.1	-34.7	/
O=C(NCCc1ccc(O)cc1)c1ccc2ccccc2c1	-6.8	6.1	4.3	2.3	2.7	16.9
COc1ccc(NC(=O)CS(=O)c2ccc(Cl)c(Cl)c2)cc1 (centres undefined)	4.8	8.0	46.9*	-0.9	-59.0	11.2
CCN(CC)C(=O)c1[nH]c(C)c(C(C)=O)c1C	-0.2	14.2	-8.7	-0.8	0.1	-11.9
COc1ccccc1NC(=O)COc1ccccc1-c1nnc(-c2ccccc2)o1	6.2	1.4	13.3	-3.4	1.7	3.0
COc1ccc(NC2c3ccccc3C(=O)N2c2ccccn2)cc1 (centres undefined)	57.4*	82.7*	-77.3	-9.5	-9.5	-2.5
c1cncc(CN2CCC[C@H]2c2nc(-c3ccc(-n4ccnc4)nc3)no2)c1	41.0*	24.1	1.0	-5.0	-0.2	0.0
CC1(C)Cc2c(c(-c3ccco3)nc3sc4c(NCc5ccccn5)ncnc4c23)CO1	37.8*	18.8	-6.8	-6.2	2.4	12.8
COC(=O)c1ccc(CSc2nc3ccncc3n2CC(=O)N2CCCC2)cc1	-25.5	-126.2	-17.7	-1.7	-1.8	-9.8
CNC(=O)c1cc2nc(N(C)C)n(-c3ccc(F)cc3)c2s1	70.8*	89.2*	-2.9	-4.8	-4.9	45.5*
CCOC(=O)Cc1cc(=O)oc2cc(O)ccc12	-25.7	-14.3	-33.8	-6.4	-9.6	-11.5
COc1ccc(/C=C/C(=O)N(Cc2cccc(Cl)c2)C2CCS(=O)(=O)C2)cc1 (centres undefined)	1.8	5.0	0.7	3.2	-7.7	-2.8
COc1ccccc1NC(=O)NC1CCN(c2ccccc2)C1=O (centres undefined)	12.0	2.4	-7.1	0.0	-0.2	-9.6
N#Cc1ccccc1Cn1c(=O)n(CCCCC(=O)NCCc2ccccc2)c(=O)c2ccccc21	78.1*	9.5	18.8	19.0	4.7	23.6

Screens as filed in PubChem.
